# In PubChem BioAssay:
# Experiment: reversal of MRP1-mediated doxorubicin resistance, pilot screen, H69AR cells, doxorubicin co-treatment (AID 601)
# Conditions: H69AR cells + 2 uM doxorubicin, CellTiter-Glo, 72 h; measured here: viability with 2 uM doxorubicin; at 10 µM; stronger effect = lower value
row,Structure (SMILES),viability
1,Cc1nnc2n(-c3ccc(Cl)cc3)c(=O)c3c4c(sc3n12)CN(C)CC4,103%
2,O=c1oc2c3c4c(cc2s1)CCCN4CCC3,91.2%
3,Cc1cc(C)n2nc(SCc3nc4ccccc4[nH]3)nc2n1,87.2%
4,Cc1cc(C)cc(N(CC(=O)Nc2cccc(C)n2)S(=O)(=O)c2c(C)noc2C)c1,73.8%
5,COc1cccc(C2C3=C(N=C4SCC(=O)N42)c2ccccc2CC3)c1OC (stereo not given),78.4%
6,O=C(Cn1nc(Cc2ccncc2)c2ccccc2c1=O)N1CCN(C(=O)c2ccco2)CC1,94.2%
7,O=C(Nc1c(C(=O)NCc2ccco2)cnn1-c1ccccc1)c1ccc(F)cc1,92.6%
8,Cc1nc2ccc(S(=O)(=O)NC(C(=O)Nc3nccs3)C(C)C)cc2s1 (stereo not given),90.3%
9,Cn1nnnc1SCC(=O)N1CCN(c2ccccc2)CC1,78.8%
10,COc1cc2c(cc1OC)-c1nnc(C)n1C1(CCCC1)C2,98.3%
11,CS(=O)(=O)N(Cc1ccco1)CC(O)Cn1c2ccccc2c2ccccc21 (stereo not given),83.4%
12,COc1cccc(C2=NOC(C(=O)N3CCc4ccccc4C3)C2)c1 (stereo not given),77.9%
13,O=C(CC1Oc2ccccc2NC1=O)NCCCN1CCOCC1 (stereo not given),96.9%
14,CCOC(=O)N1CCN(C(=O)c2ccc(CS(=O)(=O)c3c(Cl)cccc3Cl)o2)CC1,101%
15,CCn1cc(SCC(=O)Nc2cc(C)on2)c2ccccc21,80.5%
16,COc1ccccc1N1CCN(C(=O)N2CCOCC2)CC1,82.9%
17,O=C(CSc1nnc2ccccn12)c1ccccc1,80.3%
18,CCOc1ccc(N(CC(=O)OC)S(=O)(=O)c2ccc(OC)c(OC)c2)cc1,99.4%
19,CCCCSc1nc(CCC)cc(=O)[nH]1,88.5%
20,O=C(CN1CCN(Cc2ccccc2F)C1=O)NCc1cccnc1,90.4%

row,Structure (SMILES),viability
1,COc1ccc(OC)c(C(=O)c2ccc(C(=O)O)cc2)c1,96.5%
2,Cc1ccc(C)n1-n1c(C)nc2sc(-c3ccccc3)cc2c1=O,90.8%
3,CCn1c(C(=O)N2CCC(C(=O)N3CCN(c4ccccn4)CC3)CC2)cc2sccc21,54.2%
4,C=CCSc1nc(N)c2c(C)c(C)sc2n1,83.5%
5,COc1ccc(OCCSc2nc3ccccc3n2CC(=O)O)cc1,95.3%
6,Cc1nnc(SCC(=O)NCc2ccccc2)s1,99.3%
7,Clc1ccc(SCCCCn2ccnc2)cc1,88.3%
8,CC1(C)Oc2ccc3ccc(=O)oc3c2C(N2CCCCC2)C1O (stereo not given),85.3%
9,CSCCC(N=CC1=C(O)CC(C)(C)CC1=O)C(=O)O (stereo not given),89.3%
10,COc1ccc(C)cc1NC(=O)C1CCN(S(=O)(=O)c2cccc3cccnc23)CC1,86.1%
11,CCOc1ccc(-c2nnc(SCC(=O)N3CCN(c4ccccc4)CC3)o2)cc1,88.5%
12,CCCOc1ccc2ccccc2c1/C=N/n1cnnc1,69.2%
13,O=C(Cn1cc2c(n1)CCCCC2)N1CCc2ccccc21,91.8%
14,CCn1cc(C(=O)N2CCOCC2)c(=O)c2cc(S(=O)(=O)N(C)C3CCCCC3)ccc21,86.7%
15,COCCn1c(SCC(=O)Nc2ccc3c(c2)OCCO3)nc2c(c1=O)SC(C)C2 (stereo not given),106%
16,CC(C)CCN(C)C1CCN(S(=O)(=O)c2ccc(F)cc2)CC1,91.6%
17,COc1ccccc1-n1c(=O)[nH]c2c(C(N)=O)nc(-c3cccnc3)nc21,75.6%
18,Cn1c(/C=N/n2cnnc2)nc2ccccc21,97.8%
19,CN1CCN(CCCNC(=O)Cn2ncc3c4ccccc4n(C)c3c2=O)CC1,94.1%
20,CCOc1ccc(N(CC(=O)NCc2ccco2)S(=O)(=O)c2ccc(OC)c(OC)c2)cc1,83.2%
